The test system of assay [1] is Wnt5a (protein binding on small-molecule microarray). As to the kind of experiment: small molecules binding Wnt5a protein – biophysical, small-molecule microarray, 635/667 nm fluorescence, primary screen (AID 1142).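 Note: fluorescence read at 667 nm with signal to noise per printed feature.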 As to conditions: 635 nm fluorescence, higher = more signal.
The nature of assay [2]: ATP-based viability of Huh7 replicon cells – cell-based, CellTiter-Glo luminescence, basal, 48 h, cytotoxicity control for HCV replication inhibitor project, primary screen (AID 1143).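 Note: Huh7 hepatoma cells carrying a hepatitis C replication reporter with no stimulus; test concentration not given here.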 Conditions: higher = more signal, called active from +8 up or from −8 down. For orientation: Replicon systems follow genome replication, usually without infectious particles.
Assay [3] is described as follows: Pseudomonas biofilm growth suppression – PAO1 strain, BacTiter-Glo luminescence, LB-PBS, primary screen (AID 1144). Conditions: P. aeruginosa PAO1 biofilm, 12 h, higher = more signal.
Assay [4] can be described thus: basal CRE-LacZ reporter activity in PC12 – cell-based, unstimulated, primary screen (AID 1145). As to conditions: no forskolin, luminescence, 4.5 h, higher = more signal, called active from +8 up or from −8 down.
The nature of assay [5]: forskolin-driven CRE-LacZ activity in PC12 – cell-based, CRE-LacZ reporter, forskolin-stimulated, primary screen (AID 1146).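 Note: PC12 cells with 6xCRE LacZ reporter stimulated by forskolin 10 µM; beta-galactosidase reporter signal reflecting CREB driven transcription.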 As to conditions: luminescence, 4.5 h, higher = more signal, called active from +8 up or from −8 down.
For assay [6], the target named is Streptavidin (Streptomyces avidinii) (UniProt P22629). As to the kind of experiment: compounds binding control protein streptavidin – biophysical, small-molecule microarray, 635/667 nm fluorescence, artefact control for SMM compound annotation, primary screen (AID 1147).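 Note: signal reflects streptavidin binding to arrayed compounds as a control protein.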 As to conditions: higher = more signal.
Streptavidin (Streptomyces avidinii), sequence (P22629 whole entry, looked up): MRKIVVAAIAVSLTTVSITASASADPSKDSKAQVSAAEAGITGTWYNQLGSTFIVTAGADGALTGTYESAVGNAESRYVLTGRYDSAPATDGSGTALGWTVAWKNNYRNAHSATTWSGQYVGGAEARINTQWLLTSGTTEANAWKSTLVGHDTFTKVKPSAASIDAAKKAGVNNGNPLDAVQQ
Assay [7] is described as follows: probe aInhba binding on compound microarray – biochemical, small-molecule microarray, 635/667 nm fluorescence, primary screen (AID 1148).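 Note: score merges 667nm spot fluorescence with signal-to-noise for antibody binding to printed compounds.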 As to conditions: higher = more signal.
The target of assay [8] is Torsin-1A (Homo sapiens) (UniProt O14656). As to the kind of experiment: TOR1A wild-type binding on microarray – cell lysate, small-molecule microarray, lysate, 635/667 nm, primary screen (AID 1149). As to conditions: COS7 hTOR1A-WT lysate, 635 nm fluorescence, higher = more signal.
Torsin-1A (Homo sapiens), sequence (O14656 whole entry, looked up): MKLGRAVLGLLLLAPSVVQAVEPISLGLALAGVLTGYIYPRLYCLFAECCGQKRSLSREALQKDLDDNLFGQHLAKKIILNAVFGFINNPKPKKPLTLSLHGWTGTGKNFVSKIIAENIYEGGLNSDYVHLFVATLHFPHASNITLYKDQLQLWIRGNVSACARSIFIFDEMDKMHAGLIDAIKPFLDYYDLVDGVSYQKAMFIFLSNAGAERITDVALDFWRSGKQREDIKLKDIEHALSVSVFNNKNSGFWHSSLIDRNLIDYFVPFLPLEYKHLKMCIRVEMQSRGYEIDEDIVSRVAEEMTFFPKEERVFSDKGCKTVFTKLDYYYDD
Assay [9] has the same target. As to the kind of experiment: torsin A mutant lysate binding on microarrays – cell lysate, small-molecule microarray, COS7 lysate, 635/667 nm fluorescence, primary screen (AID 1150).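 Note: score pools 667 nm emission and signal to noise measuring lysate protein binding.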 As to conditions: COS7 hTOR1A mutant lysate, 635 nm fluorescence, higher = more signal.
Assay [10] concerns Sonic hedgehog protein (Shh). As to the kind of experiment: Sonic hedgehog microarray binding compounds – biochemical, small-molecule microarray, 635/667 nm fluorescence, primary screen (AID 1151).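 Note: Shh protein binding to compounds spotted on small-molecule microarray slides; score combines spot fluorescence intensity with signal-to-noise across triplicate slides.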 Conditions: 635 nm fluorescence, higher = more signal.
Assay [11] in a line: optical density shifts of acrAB sulA E. coli – strain DRC41, OD650, 48 h, E. coli filamentation inducer project, primary screen (AID 1152).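 Note: E. coli MC1000 strain DRC41 lacking acrAB efflux pump and sulA.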 Conditions: higher = more signal, called active from +8 up or from −8 down.
A short description of assay [12]: probe aLefty1 binding on compound microarray – biochemical, small-molecule microarray, 635/667 nm fluorescence, primary screen (AID 1153).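 Note: score merges spot fluorescence with signal-to-noise ratio from the scanned slide images.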 As to conditions: higher = more signal.
A short description of assay [13]: plasmodial surface anion channel blockers, osmotic lysis – cell-based, P. falciparum Indochina, OD700, 1 h, primary screen (AID 1154). Conditions: P. falciparum Indochina infected RBC osmotic lysis, higher = more signal, called active from +8 up or from −8 down.
Assay [14] in a line: plasmodial surface anion channel blockers, osmotic lysis – cell-based, P. falciparum Indochina, OD700, 2 h, primary screen (AID 1155).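 Note: lysis reports solute entry through the parasite surface anion channel PSAC.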 Conditions: P. falciparum Indochina infected erythrocytes, higher = more signal, called active from +8 up or from −8 down.
Assay [15] can be described thus: changes in parasitized red cell lysis, either direction – P. falciparum Indochina, OD700, 3 h, PSAC antagonist project, primary screen (AID 1156). Conditions: P. falciparum-infected erythrocytes, osmotic lysis, higher = more signal, called active from +8 up or from −8 down.
Assay [16] in a line: plasmodial surface anion channel blockers, osmotic lysis – cell-based, P. falciparum Indochina, OD700, 18 h, primary screen (AID 1157). As to conditions: P. falciparum Indochina infected erythrocytes, osmotic lysis OD700, 18 h; higher = more signal, called active from +8 up or from −8 down.
Assay [17] is described as follows: S6 kinase pathway phospho-S6 level changes – cell-based, A549, cytoblot, luminescence, serum-stimulated, primary screen (AID 1158).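 Note: serum-stimulated A549 lung adenocarcinoma cells; signal is phosphorylated S6 detected by cytoblot immunostaining with HRP secondary.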 Conditions: 5 h, higher = more signal.
The target in assay [18] is NADPH oxidase 2 (Homo sapiens) (UniProt P04839). As to the kind of experiment: compounds shifting NOX2 Amplex Red fluorescence – cell-based, HEK293-NOX2, PMA-stimulated, NOX inhibitor project, primary screen (AID 1159). Note: test concentration not given here. As to conditions: 45 min, higher = more signal, called active from +8 up or from −8 down.
NADPH oxidase 2 (Homo sapiens), sequence (P04839 whole entry, looked up): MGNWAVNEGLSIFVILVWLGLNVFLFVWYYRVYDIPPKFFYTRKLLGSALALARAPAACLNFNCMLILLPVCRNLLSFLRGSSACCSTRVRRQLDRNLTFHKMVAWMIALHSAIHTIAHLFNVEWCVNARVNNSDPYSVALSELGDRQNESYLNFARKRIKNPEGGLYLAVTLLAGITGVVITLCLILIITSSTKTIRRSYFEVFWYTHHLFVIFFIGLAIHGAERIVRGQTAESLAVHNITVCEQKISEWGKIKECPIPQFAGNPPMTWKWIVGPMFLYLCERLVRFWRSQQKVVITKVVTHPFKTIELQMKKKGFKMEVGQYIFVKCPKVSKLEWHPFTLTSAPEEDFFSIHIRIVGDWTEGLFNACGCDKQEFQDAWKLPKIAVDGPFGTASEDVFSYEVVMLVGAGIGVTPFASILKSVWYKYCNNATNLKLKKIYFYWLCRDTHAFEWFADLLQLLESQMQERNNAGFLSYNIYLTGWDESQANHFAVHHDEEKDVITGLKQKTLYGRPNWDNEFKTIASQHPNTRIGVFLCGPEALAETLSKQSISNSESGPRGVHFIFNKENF
The target of assay [19] is NADPH oxidase 4 (Homo sapiens) (UniProt Q9NPH5). As to the kind of experiment: compounds shifting NOX4 Amplex Red fluorescence – cell-based, HEK293-NOX4, tetracycline-induced, NOX inhibitor project, primary screen (AID 1160). As to conditions: HEK293-NOX4, Amplex Red H2O2 fluorescence, 45 min; higher = more signal, called active from +8 up or from −8 down.
NADPH oxidase 4 (Homo sapiens), sequence (Q9NPH5 whole entry, looked up): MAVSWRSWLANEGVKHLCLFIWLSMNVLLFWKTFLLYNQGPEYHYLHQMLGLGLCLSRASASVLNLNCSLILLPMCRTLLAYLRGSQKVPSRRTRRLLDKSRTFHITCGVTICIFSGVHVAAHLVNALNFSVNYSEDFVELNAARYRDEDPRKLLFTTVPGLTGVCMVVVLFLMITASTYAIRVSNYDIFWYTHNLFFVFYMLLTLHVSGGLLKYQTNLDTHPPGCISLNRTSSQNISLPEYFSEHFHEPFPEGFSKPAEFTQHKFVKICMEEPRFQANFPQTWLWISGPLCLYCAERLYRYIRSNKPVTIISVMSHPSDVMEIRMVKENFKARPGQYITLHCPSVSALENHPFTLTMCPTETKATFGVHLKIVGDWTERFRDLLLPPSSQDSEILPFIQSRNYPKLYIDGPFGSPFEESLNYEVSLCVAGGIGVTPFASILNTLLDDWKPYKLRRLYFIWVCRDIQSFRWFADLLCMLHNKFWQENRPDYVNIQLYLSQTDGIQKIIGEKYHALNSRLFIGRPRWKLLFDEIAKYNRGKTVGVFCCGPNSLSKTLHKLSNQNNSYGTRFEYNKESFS
The target in assay [20] is NADPH oxidase 5 (Homo sapiens) (UniProt Q96PH1). As to the kind of experiment: compounds shifting NOX5 Amplex Red fluorescence – cell-based, HEK293-NOX5, NOX inhibitor project, primary screen (AID 1161). As to conditions: HEK293-NOX5, ionomycin, 45 min, higher = more signal.
NADPH oxidase 5 (Homo sapiens), sequence (Q96PH1 whole entry, looked up): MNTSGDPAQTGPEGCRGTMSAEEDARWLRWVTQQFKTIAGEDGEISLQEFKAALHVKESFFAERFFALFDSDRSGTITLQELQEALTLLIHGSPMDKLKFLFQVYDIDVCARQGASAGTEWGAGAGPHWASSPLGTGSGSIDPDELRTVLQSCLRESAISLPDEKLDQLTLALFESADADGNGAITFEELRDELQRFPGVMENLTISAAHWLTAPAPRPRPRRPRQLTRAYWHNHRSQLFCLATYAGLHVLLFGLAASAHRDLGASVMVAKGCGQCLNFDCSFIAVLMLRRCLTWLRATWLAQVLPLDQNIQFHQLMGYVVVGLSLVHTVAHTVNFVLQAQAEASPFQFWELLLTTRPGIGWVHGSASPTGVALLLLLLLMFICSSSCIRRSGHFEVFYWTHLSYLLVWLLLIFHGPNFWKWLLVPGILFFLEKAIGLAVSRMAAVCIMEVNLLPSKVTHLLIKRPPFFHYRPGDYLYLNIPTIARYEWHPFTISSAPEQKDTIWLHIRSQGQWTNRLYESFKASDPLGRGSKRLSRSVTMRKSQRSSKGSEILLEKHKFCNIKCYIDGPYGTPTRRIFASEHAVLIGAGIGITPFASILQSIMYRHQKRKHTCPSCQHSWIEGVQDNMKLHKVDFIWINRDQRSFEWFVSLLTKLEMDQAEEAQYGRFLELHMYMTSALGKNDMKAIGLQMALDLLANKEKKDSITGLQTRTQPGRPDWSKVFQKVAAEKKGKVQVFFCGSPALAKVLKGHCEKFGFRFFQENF

The structures appear in SMILES notation. Active and inactive are the calls of the source. Unless noted, the rule behind the calls is not given here.

Regarding `CC(C)CNC(=O)[C@@H]1c2ccccc2C(=O)N(C2Cc3ccccc3C2)[C@H]1c1ccc(CO)cc1`, the composite z-score was -0.0027 in assay [1]; -0.861 in assay [6]; -0.106 in [7]; -1.03 in the assay with Torsin-1A (Homo sapiens) [8]; 0.0877 with Torsin-1A (Homo sapiens) [9]; 0.436 in [10]. The compound also displayed a composite z-score in assay [12] of 0.0861. Besides, the z-score in [2] is -0.13 (inactive); in [3] it was 0.92 (inactive); in assay [4], 0.118 (inactive); in assay [5] it was -0.748 (inactive); in [11], 1.93 (inactive); in assay [13], 3.11 (inactive). Moreover, the z-score is 0.693 (inactive) in assay [14]; 1.18 (inactive) in assay [15]; 0.232 (inactive) in assay [16]; 0.0629 in assay [17]; 0.182 (inactive) in [18]; 1.12 (inactive) in assay [19]. Also, in [20], the z-score is 0.105.
For `NC(=O)[C@@]1(CCS(=O)(=O)c2ccccc2)COC(c2ccc(OCCCO)cc2)=N1`, the composite z-score in [1] is 0.375; in assay [6], 0.447; in assay [7] it was -0.0044; with Torsin-1A (Homo sapiens) [8] it was -0.0756; in the assay with Torsin-1A (Homo sapiens) [9], 0.324; in assay [10], -0.463. Moreover, the composite z-score in [12] is 0.281. In addition, the z-score in [2] is -1.5 (inactive); in assay [3] it was 1.59 (inactive); in assay [4], 0.148 (inactive); in [5] it was -1.35 (inactive); in [11], 1.05 (inactive); in assay [13] it was 22.1 (active). For the same compound, the z-score in assay [14] is 4.56 (inactive); in [15] it was 0.815 (inactive); in assay [16], 0.939 (inactive); in [17], -0.192; in assay [18], -2.33 (inactive); in assay [19], -0.383 (inactive). For the same compound, the z-score in assay [20] was -0.124.
For the compound `CC(C)=CCN(C(=O)C#Cc1ccccc1)[C@H](CO)c1ccccc1`, the composite z-score was -0.0314 in assay [1]; -0.131 in assay [6]; -0.15 in [7]; 0.423 with Torsin-1A (Homo sapiens) [8]; -0.0045 with Torsin-1A (Homo sapiens) [9]; 0.708 in assay [10]. Further, in assay [12], the composite z-score is -0.0876. Further, the z-score in [2] was -8.76 (active); in [3] it was 1.15 (inactive); in assay [4], 14.3 (active); in assay [5], -4.52 (inactive); in assay [11], -4.56 (inactive); in assay [13], 16.8 (active). For the same compound, the z-score in assay [14] is 3.67 (inactive); in assay [15], -2.25 (inactive); in assay [16], 0.402 (inactive); in [17], 0.21; in assay [18], 2.15 (inactive); in assay [19], -1 (inactive). For the same compound, the z-score in [20] is -3.76.
Turning to `COC(=O)[C@@]1(Cc2ccccc2)[C@H]2c3cc(C(=O)N4CCCC4)n(Cc4ccc(C(F)(F)F)nc4)c3C[C@H]2CN1C(=O)c1ccccc1`, the composite z-score was 0.836 in [1]; 1.78 in assay [6]; 0.446 in [7]; 1.03 in the assay with Torsin-1A (Homo sapiens) [8]; 0.774 with Torsin-1A (Homo sapiens) [9]; -0.878 in assay [10]. The composite z-score in [12] came out at 0.689. For the same compound, the z-score in assay [2] was -2.97 (inactive); in assay [3], 0.519 (inactive); in [4] it was 0.0075 (inactive); in assay [5] it was -0.611 (inactive); in assay [11] it was -1.31 (inactive); in assay [13], 2.24 (inactive). Moreover, the z-score in assay [14] was 0.145 (inactive); in [15], 1.45 (inactive); in assay [16], 0.444 (inactive); in assay [17], -0.467; in [18], 0.262 (inactive); in assay [19] it was 0.396 (inactive). The z-score in assay [20] was -3.03.
